Screen size: about 200,000 compounds; about 780 (0.39%) were called active. No stated cut-off is given here; in the data, active means TR-FRET ratio above about 2000; inactive means the rest. Shown is part of a subset that was picked to be rich in actives.
assay: TR-FRET signal artefacts, primary screen, artefact control for PPARgamma SRC-2 agonist project, biochemical (AID 1049); conditions: TR-FRET artefact counter-screen; at 8 µM; stronger effect = higher value

Row | Compound | TR-FRET ratio
1 | O=C(COC(=O)Cc1ccccc1)Nc1ccc(F)cc1 | 1600 (inactive)
2 | Cc1cccc(-n2c(O)c(C=NC34CN5CN(CN(C5)C3)C4)c(=O)[nH]c2=O)c1 | 1640 (inactive)
3 | OC1/C(=C/c2ccc(C(F)(F)F)cc2)N2CCC1CC2 (stereo not given) | 1710 (inactive)
4 | CSC1=NP(=S)(SC)N(C)c2nc3n(c21)CCC3 (stereo not given) | 3350 (active)
5 | O=c1c2ccccc2nc(-c2ccccc2)n1-c1ccccn1 | 1550 (inactive)
6 | CN(C)c1nc(N(C)C)nc(N(C#N)CCCl)n1 | 1800 (inactive)
7 | COc1cc(-n2c(=S)[nH]c3ccc(C)cc3c2=O)c(Cl)cc1Cl | 2140 (active)
8 | Cc1ccc(C)c(NC2=NCCCS2)c1 | 1500 (inactive)
9 | CCCn1c(C(=O)c2ccccc2OC)nc2ccccc21 | 1400 (inactive)
10 | O=c1[nH]c(=O)n(-c2ccccc2)c(O)c1C=NC12CN3CN(CN(C3)C1)C2 | 1500 (inactive)

Reference: PubChem BioAssay AID1049 (The Scripps Research Institute Molecular Screening Center, 2008)
